This note sets out measurements from ChEMBL document CHEMBL1961873, “Compounds: GSK PKIS; Assays: Nanosyn kinase panel” (2012).

Test [1] deals with T1, Serine/threonine-protein kinase Nek9 (Homo sapiens) (UniProt Q8TD19).
T1 sequence (whole entry): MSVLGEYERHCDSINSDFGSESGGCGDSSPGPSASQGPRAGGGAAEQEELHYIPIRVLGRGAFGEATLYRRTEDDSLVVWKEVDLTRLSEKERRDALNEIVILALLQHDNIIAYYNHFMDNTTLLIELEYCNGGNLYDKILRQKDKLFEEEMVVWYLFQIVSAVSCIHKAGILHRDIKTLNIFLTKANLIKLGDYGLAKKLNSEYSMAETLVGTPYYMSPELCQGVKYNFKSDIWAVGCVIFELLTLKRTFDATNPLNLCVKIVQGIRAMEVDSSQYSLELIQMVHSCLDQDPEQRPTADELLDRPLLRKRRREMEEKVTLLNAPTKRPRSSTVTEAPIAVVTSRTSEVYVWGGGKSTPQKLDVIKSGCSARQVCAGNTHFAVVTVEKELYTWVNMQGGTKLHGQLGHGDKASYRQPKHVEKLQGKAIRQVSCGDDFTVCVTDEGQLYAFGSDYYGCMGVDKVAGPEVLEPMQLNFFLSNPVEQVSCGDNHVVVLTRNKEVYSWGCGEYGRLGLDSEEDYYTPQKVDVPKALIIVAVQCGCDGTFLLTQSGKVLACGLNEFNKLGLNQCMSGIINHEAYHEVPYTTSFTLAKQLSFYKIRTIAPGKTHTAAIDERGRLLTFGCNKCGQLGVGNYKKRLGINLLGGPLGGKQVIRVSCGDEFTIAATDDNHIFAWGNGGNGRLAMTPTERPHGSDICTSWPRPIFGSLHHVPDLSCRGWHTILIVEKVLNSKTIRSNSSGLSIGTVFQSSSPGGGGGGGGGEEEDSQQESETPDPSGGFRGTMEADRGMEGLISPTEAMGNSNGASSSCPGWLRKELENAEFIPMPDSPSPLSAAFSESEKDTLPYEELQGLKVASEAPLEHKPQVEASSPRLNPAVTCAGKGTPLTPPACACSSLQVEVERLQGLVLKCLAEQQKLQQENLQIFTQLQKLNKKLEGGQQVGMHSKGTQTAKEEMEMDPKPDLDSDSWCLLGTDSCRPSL
The note with it: at 1 µM.

For test [2], the target named is Serine/threonine-protein kinase PLK1 (Homo sapiens) (UniProt P53350). Particulars: at 0.1 µM.
Test [3] shares this target. The note with it: at 1 µM.
Test [4] addresses T2, Dual specificity protein kinase TTK (Homo sapiens) (UniProt P33981).
T2 sequence (whole entry): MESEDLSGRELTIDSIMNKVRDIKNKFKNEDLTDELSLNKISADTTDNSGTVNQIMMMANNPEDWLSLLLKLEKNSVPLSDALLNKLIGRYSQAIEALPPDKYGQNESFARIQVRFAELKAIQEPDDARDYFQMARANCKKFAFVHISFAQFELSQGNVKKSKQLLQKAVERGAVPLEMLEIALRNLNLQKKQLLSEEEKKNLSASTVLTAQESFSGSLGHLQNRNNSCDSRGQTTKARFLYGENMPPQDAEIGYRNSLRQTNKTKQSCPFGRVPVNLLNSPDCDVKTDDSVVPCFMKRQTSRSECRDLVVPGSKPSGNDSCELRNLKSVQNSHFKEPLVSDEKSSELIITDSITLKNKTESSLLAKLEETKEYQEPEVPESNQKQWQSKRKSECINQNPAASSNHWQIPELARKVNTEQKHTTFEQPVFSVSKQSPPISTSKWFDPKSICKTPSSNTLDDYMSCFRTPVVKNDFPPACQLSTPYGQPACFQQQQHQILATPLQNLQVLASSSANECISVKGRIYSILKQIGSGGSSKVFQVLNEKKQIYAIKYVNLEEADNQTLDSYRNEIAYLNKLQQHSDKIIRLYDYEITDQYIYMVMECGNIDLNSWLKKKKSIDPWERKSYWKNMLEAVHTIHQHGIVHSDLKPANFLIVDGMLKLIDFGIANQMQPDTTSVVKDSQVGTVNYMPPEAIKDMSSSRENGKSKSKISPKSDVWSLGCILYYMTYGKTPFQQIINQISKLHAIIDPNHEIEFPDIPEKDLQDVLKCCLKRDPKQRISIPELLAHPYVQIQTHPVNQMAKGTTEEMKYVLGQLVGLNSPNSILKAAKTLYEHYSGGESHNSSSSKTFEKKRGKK
Particulars: at 0.1 µM.

In test [5] the test system is T3, Receptor-type tyrosine-protein kinase FLT3 (Homo sapiens), P36888 [D835Y].
T3 sequence (whole entry): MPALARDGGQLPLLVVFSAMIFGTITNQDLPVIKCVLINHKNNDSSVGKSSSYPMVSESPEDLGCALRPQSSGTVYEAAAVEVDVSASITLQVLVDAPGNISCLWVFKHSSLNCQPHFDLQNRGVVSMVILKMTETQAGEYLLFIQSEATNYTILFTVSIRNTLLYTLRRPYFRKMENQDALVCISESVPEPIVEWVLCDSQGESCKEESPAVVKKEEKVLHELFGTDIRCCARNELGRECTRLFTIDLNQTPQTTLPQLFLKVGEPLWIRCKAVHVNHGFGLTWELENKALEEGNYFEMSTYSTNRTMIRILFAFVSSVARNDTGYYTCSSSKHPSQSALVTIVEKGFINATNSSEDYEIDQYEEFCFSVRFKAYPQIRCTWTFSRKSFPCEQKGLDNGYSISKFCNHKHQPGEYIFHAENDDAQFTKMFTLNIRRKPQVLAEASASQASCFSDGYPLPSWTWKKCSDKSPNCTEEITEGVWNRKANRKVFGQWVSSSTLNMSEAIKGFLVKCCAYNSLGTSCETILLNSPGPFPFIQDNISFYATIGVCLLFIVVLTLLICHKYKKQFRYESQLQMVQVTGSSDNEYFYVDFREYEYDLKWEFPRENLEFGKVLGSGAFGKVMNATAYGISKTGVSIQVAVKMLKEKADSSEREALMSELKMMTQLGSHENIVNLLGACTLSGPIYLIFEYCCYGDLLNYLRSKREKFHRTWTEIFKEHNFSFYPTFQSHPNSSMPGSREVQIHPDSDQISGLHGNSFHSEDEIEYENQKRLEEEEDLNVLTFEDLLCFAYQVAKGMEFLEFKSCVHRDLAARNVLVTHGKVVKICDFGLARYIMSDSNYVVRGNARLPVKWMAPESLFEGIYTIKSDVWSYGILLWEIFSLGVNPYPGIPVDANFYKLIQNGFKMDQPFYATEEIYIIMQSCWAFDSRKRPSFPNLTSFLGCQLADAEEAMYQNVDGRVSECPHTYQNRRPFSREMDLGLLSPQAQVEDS
Particulars: at 1 µM.

The target in test [6] is Vascular endothelial growth factor receptor 3 (Homo sapiens) (UniProt P35916). The note with it: at 0.1 µM.
Test [7] has the same target. Particulars: at 1 µM.
For test [8], the target named is Macrophage colony-stimulating factor 1 receptor (Homo sapiens) (UniProt P07333). The note with it: at 0.1 µM.
Macrophage colony-stimulating factor 1 receptor (Homo sapiens), sequence (P07333 whole entry): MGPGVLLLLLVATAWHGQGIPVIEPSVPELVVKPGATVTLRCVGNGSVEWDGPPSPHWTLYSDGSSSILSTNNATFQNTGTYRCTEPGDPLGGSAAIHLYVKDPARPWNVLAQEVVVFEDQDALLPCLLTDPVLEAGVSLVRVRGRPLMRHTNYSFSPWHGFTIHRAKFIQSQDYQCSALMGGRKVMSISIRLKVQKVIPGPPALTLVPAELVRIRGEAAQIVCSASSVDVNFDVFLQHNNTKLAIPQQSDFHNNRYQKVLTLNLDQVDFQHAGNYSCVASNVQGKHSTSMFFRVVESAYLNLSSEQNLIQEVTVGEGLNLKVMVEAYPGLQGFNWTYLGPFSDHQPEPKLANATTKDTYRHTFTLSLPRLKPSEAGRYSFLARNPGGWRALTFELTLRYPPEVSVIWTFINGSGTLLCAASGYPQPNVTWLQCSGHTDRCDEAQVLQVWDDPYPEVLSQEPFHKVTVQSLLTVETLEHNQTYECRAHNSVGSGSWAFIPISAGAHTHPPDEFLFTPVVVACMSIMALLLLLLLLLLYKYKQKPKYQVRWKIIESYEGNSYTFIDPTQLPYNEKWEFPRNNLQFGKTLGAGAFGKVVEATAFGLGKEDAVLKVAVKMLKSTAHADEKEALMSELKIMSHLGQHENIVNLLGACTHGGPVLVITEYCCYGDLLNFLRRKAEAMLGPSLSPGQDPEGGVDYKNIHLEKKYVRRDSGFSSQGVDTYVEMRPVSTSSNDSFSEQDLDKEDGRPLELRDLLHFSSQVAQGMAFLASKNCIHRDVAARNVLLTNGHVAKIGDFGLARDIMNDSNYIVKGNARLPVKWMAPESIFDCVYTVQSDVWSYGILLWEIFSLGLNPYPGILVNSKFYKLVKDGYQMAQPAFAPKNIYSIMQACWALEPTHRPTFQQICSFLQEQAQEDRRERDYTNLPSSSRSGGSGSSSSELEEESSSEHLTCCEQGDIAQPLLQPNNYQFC
For test [9] the target is unchanged. Particulars: at 1 µM.
The target in test [10] is Tyrosine-protein kinase Fyn (Homo sapiens) (UniProt P06241). Particulars: at 0.1 µM.
Tyrosine-protein kinase Fyn (Homo sapiens), sequence (P06241 2-537 limits assumed): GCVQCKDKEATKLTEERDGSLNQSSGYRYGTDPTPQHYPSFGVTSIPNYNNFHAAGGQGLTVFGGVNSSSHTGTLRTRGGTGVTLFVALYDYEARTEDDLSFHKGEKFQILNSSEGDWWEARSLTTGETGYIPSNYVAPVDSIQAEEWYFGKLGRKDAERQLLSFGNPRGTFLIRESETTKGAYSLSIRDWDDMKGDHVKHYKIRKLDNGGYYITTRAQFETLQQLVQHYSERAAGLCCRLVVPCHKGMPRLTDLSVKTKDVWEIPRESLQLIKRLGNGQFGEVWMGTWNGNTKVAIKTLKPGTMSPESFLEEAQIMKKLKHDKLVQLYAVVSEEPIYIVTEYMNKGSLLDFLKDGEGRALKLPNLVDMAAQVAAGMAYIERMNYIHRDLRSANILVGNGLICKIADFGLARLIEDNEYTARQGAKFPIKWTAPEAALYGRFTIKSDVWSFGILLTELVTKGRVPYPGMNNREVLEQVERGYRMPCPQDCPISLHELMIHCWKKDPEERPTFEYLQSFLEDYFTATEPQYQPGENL
For test [11] the target is unchanged. The note with it: at 1 µM.
Test [12] addresses Tyrosine-protein kinase HCK (Homo sapiens) (UniProt P08631). The note with it: at 0.1 µM.
Test [13] shares this target. Particulars: at 1 µM.
Test [14] addresses Insulin-like growth factor 1 receptor (Homo sapiens) (UniProt P08069). Particulars: at 0.1 µM.
For test [15] the target is unchanged. Particulars: at 1 µM.
For test [16], the target named is Insulin receptor (Homo sapiens) (UniProt P06213). The note with it: at 0.1 µM.
For test [17] the target is unchanged. Particulars: at 1 µM.
The target in test [18] is Insulin receptor-related protein (Homo sapiens) (UniProt P14616). The note with it: at 0.1 µM.
Insulin receptor-related protein (Homo sapiens), sequence (P14616 27-742 limits assumed): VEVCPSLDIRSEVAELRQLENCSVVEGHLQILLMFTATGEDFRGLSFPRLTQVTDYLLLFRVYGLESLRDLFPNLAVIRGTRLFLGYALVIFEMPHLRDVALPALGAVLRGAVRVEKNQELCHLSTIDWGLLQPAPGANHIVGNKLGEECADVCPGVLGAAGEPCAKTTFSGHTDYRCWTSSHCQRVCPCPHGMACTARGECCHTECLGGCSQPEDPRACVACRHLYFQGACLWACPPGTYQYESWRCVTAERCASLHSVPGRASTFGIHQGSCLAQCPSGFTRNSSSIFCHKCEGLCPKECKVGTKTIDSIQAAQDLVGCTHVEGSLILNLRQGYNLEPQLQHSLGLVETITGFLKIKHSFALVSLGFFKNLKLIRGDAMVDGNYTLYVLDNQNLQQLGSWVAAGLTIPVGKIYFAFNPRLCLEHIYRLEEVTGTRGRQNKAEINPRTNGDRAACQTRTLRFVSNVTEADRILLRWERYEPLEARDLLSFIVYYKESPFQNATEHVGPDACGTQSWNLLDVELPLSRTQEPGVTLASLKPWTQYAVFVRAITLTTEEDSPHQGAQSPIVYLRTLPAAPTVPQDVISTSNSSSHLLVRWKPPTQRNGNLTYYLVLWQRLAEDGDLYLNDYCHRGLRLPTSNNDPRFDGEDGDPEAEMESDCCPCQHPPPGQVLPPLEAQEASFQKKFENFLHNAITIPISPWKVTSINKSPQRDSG
Insulin receptor-related protein (Homo sapiens), sequence (P14616 747-1297 limits assumed): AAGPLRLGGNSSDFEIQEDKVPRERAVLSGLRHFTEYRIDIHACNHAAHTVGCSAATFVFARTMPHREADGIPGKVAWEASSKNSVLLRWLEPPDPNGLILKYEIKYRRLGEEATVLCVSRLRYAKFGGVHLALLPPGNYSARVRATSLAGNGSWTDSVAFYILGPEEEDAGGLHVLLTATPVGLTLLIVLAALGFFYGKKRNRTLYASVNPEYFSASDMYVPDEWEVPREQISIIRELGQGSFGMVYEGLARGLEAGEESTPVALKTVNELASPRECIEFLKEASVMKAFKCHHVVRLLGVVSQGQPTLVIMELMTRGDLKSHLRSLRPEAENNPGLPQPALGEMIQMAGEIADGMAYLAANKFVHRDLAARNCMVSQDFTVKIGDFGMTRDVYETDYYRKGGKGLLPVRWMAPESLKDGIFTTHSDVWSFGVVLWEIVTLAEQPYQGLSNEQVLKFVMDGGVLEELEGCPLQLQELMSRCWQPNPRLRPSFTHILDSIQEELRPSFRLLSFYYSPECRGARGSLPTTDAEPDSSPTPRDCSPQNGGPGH
Test [19] has the same target. Particulars: at 1 µM.
Test [20] deals with T4, Tyrosine-protein kinase ITK/TSK (Homo sapiens) (UniProt Q08881).
T4 sequence (whole entry): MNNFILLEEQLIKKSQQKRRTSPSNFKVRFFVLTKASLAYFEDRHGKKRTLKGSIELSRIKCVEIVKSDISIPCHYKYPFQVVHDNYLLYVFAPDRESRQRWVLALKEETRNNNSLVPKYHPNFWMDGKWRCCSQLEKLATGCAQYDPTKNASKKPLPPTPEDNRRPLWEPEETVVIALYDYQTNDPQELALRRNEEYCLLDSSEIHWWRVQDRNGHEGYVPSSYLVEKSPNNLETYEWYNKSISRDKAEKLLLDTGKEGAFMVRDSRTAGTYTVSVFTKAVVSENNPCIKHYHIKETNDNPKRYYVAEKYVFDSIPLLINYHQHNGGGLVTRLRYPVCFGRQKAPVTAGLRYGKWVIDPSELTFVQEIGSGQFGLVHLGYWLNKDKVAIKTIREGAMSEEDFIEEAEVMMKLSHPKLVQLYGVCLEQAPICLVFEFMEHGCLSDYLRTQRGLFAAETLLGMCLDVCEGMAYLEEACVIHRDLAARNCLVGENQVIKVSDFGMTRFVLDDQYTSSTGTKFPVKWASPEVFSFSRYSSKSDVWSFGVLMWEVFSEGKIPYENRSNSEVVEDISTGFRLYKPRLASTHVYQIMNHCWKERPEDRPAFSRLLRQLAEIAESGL
Particulars: at 0.1 µM.

Tyrosine-protein kinase HCK (Homo sapiens), sequence (P08631 2-526 limits assumed): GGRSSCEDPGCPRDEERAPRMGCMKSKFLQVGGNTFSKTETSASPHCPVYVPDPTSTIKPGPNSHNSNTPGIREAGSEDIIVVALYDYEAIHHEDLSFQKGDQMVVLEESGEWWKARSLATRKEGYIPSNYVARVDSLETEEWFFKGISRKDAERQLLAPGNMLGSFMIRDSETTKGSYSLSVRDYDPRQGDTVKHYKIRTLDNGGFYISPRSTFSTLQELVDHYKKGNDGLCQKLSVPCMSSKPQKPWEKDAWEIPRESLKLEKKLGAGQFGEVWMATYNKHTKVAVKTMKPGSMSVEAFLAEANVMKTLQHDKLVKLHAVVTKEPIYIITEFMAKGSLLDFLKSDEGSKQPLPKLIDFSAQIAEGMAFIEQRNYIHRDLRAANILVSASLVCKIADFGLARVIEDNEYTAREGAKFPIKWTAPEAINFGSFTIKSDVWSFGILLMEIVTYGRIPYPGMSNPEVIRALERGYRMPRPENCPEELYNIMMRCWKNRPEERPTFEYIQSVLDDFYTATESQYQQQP
Insulin-like growth factor 1 receptor (Homo sapiens), sequence (P08069 31-736 limits assumed): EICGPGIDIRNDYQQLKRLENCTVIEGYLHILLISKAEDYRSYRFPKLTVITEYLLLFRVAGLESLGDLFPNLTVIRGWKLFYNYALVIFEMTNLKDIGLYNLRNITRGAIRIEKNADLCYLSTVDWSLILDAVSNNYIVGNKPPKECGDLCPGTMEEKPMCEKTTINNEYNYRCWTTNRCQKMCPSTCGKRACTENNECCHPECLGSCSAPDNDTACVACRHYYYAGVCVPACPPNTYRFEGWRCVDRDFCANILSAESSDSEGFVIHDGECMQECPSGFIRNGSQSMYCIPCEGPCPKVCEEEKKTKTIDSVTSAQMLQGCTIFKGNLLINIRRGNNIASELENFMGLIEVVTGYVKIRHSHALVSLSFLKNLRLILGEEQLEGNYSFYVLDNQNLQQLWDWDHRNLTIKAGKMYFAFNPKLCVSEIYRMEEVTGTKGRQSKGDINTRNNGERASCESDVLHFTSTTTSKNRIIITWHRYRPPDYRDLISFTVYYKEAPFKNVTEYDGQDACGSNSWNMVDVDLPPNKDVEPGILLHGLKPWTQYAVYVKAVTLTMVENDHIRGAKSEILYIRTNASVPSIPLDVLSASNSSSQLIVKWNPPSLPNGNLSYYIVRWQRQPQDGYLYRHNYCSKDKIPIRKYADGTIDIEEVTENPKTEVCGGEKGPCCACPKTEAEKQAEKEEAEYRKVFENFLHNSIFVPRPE
Insulin-like growth factor 1 receptor (Homo sapiens), sequence (P08069 741-1367 limits assumed): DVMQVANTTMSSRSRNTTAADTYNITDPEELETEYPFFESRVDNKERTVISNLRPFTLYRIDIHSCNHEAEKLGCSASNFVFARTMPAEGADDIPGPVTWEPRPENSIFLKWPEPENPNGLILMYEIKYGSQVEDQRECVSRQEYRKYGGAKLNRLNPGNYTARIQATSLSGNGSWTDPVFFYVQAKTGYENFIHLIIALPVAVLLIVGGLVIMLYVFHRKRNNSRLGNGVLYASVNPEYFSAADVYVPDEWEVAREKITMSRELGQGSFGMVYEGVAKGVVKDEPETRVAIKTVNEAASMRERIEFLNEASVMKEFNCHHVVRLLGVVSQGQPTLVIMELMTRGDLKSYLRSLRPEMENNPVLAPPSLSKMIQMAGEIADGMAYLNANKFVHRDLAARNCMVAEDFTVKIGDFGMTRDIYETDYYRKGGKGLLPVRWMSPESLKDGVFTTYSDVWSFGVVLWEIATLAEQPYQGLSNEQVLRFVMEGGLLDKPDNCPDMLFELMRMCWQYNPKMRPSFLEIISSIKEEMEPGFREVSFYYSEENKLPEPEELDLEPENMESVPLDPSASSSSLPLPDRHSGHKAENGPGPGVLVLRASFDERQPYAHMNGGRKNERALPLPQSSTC

In general, inhibition refers to the change of the read-out against control, counted positive when it falls. Take `CS(=O)(=O)CCNCc1ccc(-c2ccc3ncnc(Nc4ccc(OCc5cccc(F)c5)c(C(F)(F)F)c4)c3c2)o1`: the inhibition was 10.1% in [1]; 3.95% in [2]; 3.53% in test [3]; 12.1% in test [4]; 4.32% in test [5]; -0.03% in test [6]. The inhibition in test [7] was -1.42%; in test [8], 0.94%; in test [9], -0.75%; in test [10], 1.1%; in [11], 2.37%; in [12], 5.21%. Besides, the inhibition in test [13] amounted to 4.98%; in test [14], 0.07%; in test [15], 1.69%; in test [16], 5.7%; in [17], 6.44%; in test [18] it was 3.1%. Besides, the inhibition in test [19] came to 2.55%; in test [20], 1.12%.

In the case of `COc1ccc2cc(-c3c(-c4ccncc4)nc(-c4ccc([S+](C)[O-])cc4)n3C)ccc2c1` (stereo not given), the inhibition in [1] is 0.29%; in test [2], 1.98%; in test [3], 4.45%; in test [4], 4.12%; in test [5], 5.59%; in test [6], 1.55%. For the same compound, the inhibition in [7] is 0.4%; in test [8] it was -0.21%; in test [9], -0.69%; in test [10], 3.05%; in test [11], 2.67%; in test [12], 4.09%. In addition, the inhibition in [13] is 6.94%; in [14], 1.13%; in test [15], 0.1%; in test [16] it was -0.81%; in test [17], 3.26%; in [18], 1.09%. The inhibition in test [19] came to 1.11%; in test [20], 1.06%.

Turning to `COc1ccccc1Nc1ncc(-c2ccccc2)o1`, the inhibition in [1] worked out at 5.41%; in test [2] it was 4.91%; in test [3], 4.18%; in [4] it was 10.2%; in test [5], 25.5%; in test [6] it was 3.38%. Further, the inhibition was determined as 9.85% in test [7]; 12% in test [8]; 53.5% in test [9]; 4.02% in [10]; 8.38% in test [11]; 9.81% in test [12]. The inhibition in [13] is 13.3%; in [14], -0.7%; in [15], 1.64%; in test [16], 1.17%; in [17] it was 3.48%; in test [18], 3.09%. The inhibition came out at 3.73% in test [19] and 0.73% in [20].
